Measurements published in PubChem BioAssay (NCI).
This is part of a sample that, as a whole, favours compounds with a hit. Of some 83,000 tested, about 20% had one in any assay.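 Note: values are percent growth. 100 is the growth of untreated cells, values between 100 and 0 indicate rising inhibition; between -100 and 0 indicates cell death.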 The source made the active and inactive calls. How the source made its calls: active means growth percent below 10; inactive means the rest.

Test system: A498 renal
Assay: NCI-60 one-dose screen, 48 h (100 = growth as untreated, 0 = no growth, -100 = all killed)
Conditions: 10 µM unless noted

| SMILES | growth |
| --- | --- |
| Cc1ccc2sc3c(NCCCNCCO)nc4ccccc4c3c(=O)c2c1 | 65.8% (inactive) |
| NCCOc1ncccc1/C=C1\c2ccccc2-c2ccc(F)cc21 | 18.9% (inactive) |
| CNCCNc1nc2ccccc2c2c(=O)c3cc(OC)ccc3sc12 | 45.7% (inactive) |
| CC(C)c1ccc(S(=O)(=O)NC(=O)NC2CCCC2)cc1 | 102% (inactive) |
| COc1cc(/C=C2\CN(C)C/C(=C\c3cc(CN4CCCC4)c(O)c(OC)c3)C2=O)cc(CN2CCCC2)c1O | 98.2% (inactive) |
| Nc1ccccc1-c1ccc(-c2ccc(Cl)cc2)c2c1[nH]c1ccccc12 | 72.4% (inactive) |
| O=C(Cn1cc(COc2ncnc3c2cnn3-c2ccccc2)nn1)Nc1ccccn1 | 78.7% (inactive) |
| NCCOc1ccccc1/C=C1\c2ccccc2-c2ccc([N+](=O)[O-])cc21 | 25.1% (inactive) |
| COc1cc(/C(C#N)=C/c2nc3c(N4CCOCC4)nc(Cl)nc3n2C)cc(OC)c1OC | -28.1% (active) |
| Cc1ccc2cccc(Oc3ccc(Nc4ncnc5onc(-c6ccccc6)c45)cc3)c2n1 | 13% (inactive) |
| COC(=O)/C(CCC=C(C)C)=C1\[C@@H](OC(C)=O)C[C@@]2(C)[C@H]1C[C@@H](O)[C@H]1[C@@]3(C)CC[C@H](NCc4ccccc4)[C@@H](C)[C@@H]3CC[C@@]12C | 98.1% (inactive) |
| COc1cc(/C=C/C(=O)c2ccc(Cl)cc2)cc(CN2CCCCC2)c1O | 82.6% (inactive) |
| O=C(/C=C/c1ccc(Cl)cc1)c1ccc(Nc2nc(NCCO)nc(Nc3ccc(Cl)cc3)n2)cc1 | 79.5% (inactive) |
| CN1CCN(Cc2ccc(NC(=O)c3[nH]ncc3Nc3cc(OC4CCCC4)ncn3)cc2)CC1 | 49.6% (inactive) |
| Cn1c(/C=C(\C#N)c2ccccc2)nc2c(N3CCOCC3)nc(Cl)nc21 | 2.31% (active) |
| CCN1C(=O)N(CC)C2Nn3c(s/c(=C\c4ccccc4F)c3=O)=NC21 (centres undefined) | 43.3% (inactive) |
| Cc1ccccc1CNC(=O)C1CN(c2ccc(Cl)cc2)N(c2ccc(Cl)cc2)C1=O (centres undefined) | 86.2% (inactive) |
| CCCCC1CCc2cccc3c(SCC(=O)N(C)c4ccc(Cl)cc4)cc[n+]1c23 (centres undefined) | 114% (inactive) |
| Clc1ccc(Oc2ccc(Nc3ncnc4onc(-c5ccccc5)c34)cc2)c(Cl)c1 | 103% (inactive) |
| O=C(O)c1cn(C2CC2)c2cc(N3CCN(C(=O)C[n+]4ccccc4)CC3)c(F)cc2c1=O | 87.6% (inactive) |

| SMILES | growth |
| --- | --- |
| O=C(CSc1nc2ccccc2c(=O)n1-c1ccccc1)Nc1ccc(C(=O)/C=C/c2ccc(Cl)cc2)cc1 | 95.2% (inactive) |
| Cc1nc(Nc2cn[nH]c2C(=O)Nc2ccc(CN3CCN(C)CC3)cc2)c2ccsc2n1 | 66.7% (inactive) |
| CN1C(=O)N(C)C2Nn3c(s/c(=C4\C(=O)N(CCc5ccccc5)c5ccccc54)c3=O)=NC21 (centres undefined) | 70.3% (inactive) |
| O=C(/C=C/c1ccc(C(F)(F)F)cc1)c1ccc(Nc2nc(NCCO)nc(N3CCOCC3)n2)cc1 | 98% (inactive) |
| COc1cc(/C=C/C(=O)c2ccc(Nc3nc(NCCO)nc(N4CCOCC4)n3)cc2)cc(OC)c1OC | 2.25% (active) |
| COc1cc(/C=C2\CN(S(=O)(=O)c3ccccc3)C/C(=C\c3cc(CN4CCCC4)c(O)c(OC)c3)C2=O)cc(CN2CCCC2)c1O | 8.57% (active) |
| O=c1c2cc(F)ccc2sc2c(Nc3ccncc3)nc3ccccc3c12 | 63.9% (inactive) |
| O=c1c2cc(F)ccc2sc2c(NCCN3CCCC3)nc3ccccc3c12 | 26% (inactive) |
| CNC(=O)c1cc(Oc2ccc(CC(=O)Nc3cc(C(C)(C)C)cn3C)cc2)ccn1 | 53.9% (inactive) |
| COc1cc2nc(NC3CCCC3)nc(NC3CCN(C(C)C)CC3)c2cc1OC | 97.4% (inactive) |
| O=C(NCc1ccco1)C1CN(c2ccc(Cl)cc2)N(c2ccc(Cl)cc2)C1=O (centres undefined) | 38.2% (inactive) |
| COc1cccc2cc(N(C)c3nc(C)nc4ccsc34)ccc12 | -9.74% (active) |
| CN1C(=O)N(C)C2(c3ccccc3)OC(=S)NC12c1ccccc1 (centres undefined) | 105% (inactive) |
| Nc1nc(-c2cnccn2)nn1-c1nc2ccccc2s1 | 118% (inactive) |
| COc1ccc(N)c(-c2cc3c(c4c2[nH]c2ccc(OC)cc24)CCCC3)c1 | 88.8% (inactive) |
| COc1cccc(/C(C#N)=C/c2nc3c(N4CCOCC4)nc(Cl)nc3n2C)c1 | -2.48% (active) |
| O=c1c(-c2nc3ccccc3[nH]2)cc2ccccc2n1Cc1cn(Cc2ccc(N3CCOCC3)cc2)nn1 | 92.4% (inactive) |
| Cn1c2c(c(=O)[nH]c1=O)NC1=C(C(=O)c3ccccc31)C1(C=C(O)c3ccccc31)N2 (centres undefined) | 143% (inactive) |
| COC(=O)/C(CCC=C(C)C)=C1\[C@@H](OC(C)=O)C[C@@]2(C)[C@H]1C[C@@H](O)[C@H]1[C@@]3(C)CC[C@H](NCCCNCCCCNCCCN)[C@@H](C)[C@@H]3CC[C@@]12C | 69.1% (inactive) |
